Several values for one entry are separate records, joined by “and”; a condition that tells them apart may be missing. Identical values can stand only once. About 2,000 (36%) of roughly 5,500 compounds were called active. About 18% were inconclusive and are not listed. Cut-off read from the data, not from the text of the source: active = normalized growth mostly below about 0.91 (no sharp cut-off); inconclusive = no clear call, values can overlap the other calls; inactive = mostly above about 0.92. The list shows a part of the results.
Experiment: chemical genetic growth profiling, strain panel (AID 1159580);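 note: tested at 20 µM; growth read once vehicle control cultures reached saturation at 30 °C; 1 = growth at the plate median or of vehicle wells; lower values mean less growth of the strain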
Conditions: S. cerevisiae deletion strains, growth OD

Measured: normalized growth

Oc1c(Cl)cc(Cl)c(Cl)c1Cc1c(O)c(Cl)cc(Cl)c1Cl
active: locus YAL021C, strain ccr4, stronger effect = lower value 0.0649 | locus YAL026C, strain drs2, stronger effect = lower value 0.0639 | locus YAL030W, strain snc1, stronger effect = lower value 0.0572 | locus YBL061C, strain skt5, stronger effect = lower value 0.0628 | locus YBR009C, strain hhf1, stronger effect = lower value 0.0575 | locus YBR021W, strain FUR4, stronger effect = lower value 0.0863 | locus YBR023C, strain chs3, stronger effect = lower value 0.0623 | locus YBR171W, strain sec66, stronger effect = lower value 0.0838 | locus YBR229C, strain ROT2, stronger effect = lower value 0.0457 | locus YBR231C, strain swc5, stronger effect = lower value 0.0612 | locus YBR279W, strain paf1, stronger effect = lower value 0.0633 | locus YCL011C, strain gbp2, stronger effect = lower value 0.0558 | locus YCL016C, strain dcc1, stronger effect = lower value 0.0684 | locus YCL029C, strain bik1, stronger effect = lower value 0.0602 | locus YCL061C, strain MRC1, stronger effect = lower value 0.064 | locus YCL069W, strain vba3, stronger effect = lower value 0.0605 | locus YCR088W, strain abp1, stronger effect = lower value 0.0632 | locus YDL005C, strain med2, stronger effect = lower value 0.0765 | locus YDL035C, strain GPR1, stronger effect = lower value 0.0447 | locus YDL040C, strain nat1, stronger effect = lower value 0.0596 | locus YDL074C, strain BRE1, stronger effect = lower value 0.0681 | locus YDL101C, strain DUN1, stronger effect = lower value 0.0525 | locus YDL185W, strain tfp1, stronger effect = lower value 0.0761 | locus YDL192W, strain arf1, stronger effect = lower value 0.0596 | locus YDR001C, strain nth1, stronger effect = lower value 0.0623 | locus YDR069C, strain doa4, stronger effect = lower value 0.0643 | locus YDR101C, strain arx1, stronger effect = lower value 0.0573 | locus YDR137W, strain rgp1, stronger effect = lower value 0.108 | locus YDR159W, strain sac3, stronger effect = lower value 0.111 | locus YDR162C, strain NBP2, stronger effect = lower value 0.0454 | locus YDR195W, strain ref2 0.126 | locus YDR297W, strain sur2, stronger effect = lower value 0.0566 | locus YDR318W, strain mcm21, stronger effect = lower value 0.0637 | locus YDR334W, strain swr1, stronger effect = lower value 0.0669 | locus YDR335W, strain msn5, stronger effect = lower value 0.061 | locus YDR388W, stronger effect = lower value 0.0571 | locus YDR392W, strain spt3, stronger effect = lower value 0.0734 | locus YDR502C, strain sam2, stronger effect = lower value 0.0651 | locus YEL003W, strain gim4, stronger effect = lower value 0.0558 | locus YEL037C, strain rad23, stronger effect = lower value 0.0567 | locus YEL061C, strain CIN8 (second series), stronger effect = lower value 0.0634 | locus YEL061C, strain CIN8, stronger effect = lower value 0.0485 | locus YER015W, strain faa2, stronger effect = lower value 0.065 | locus YER016W, strain bim1, stronger effect = lower value 0.0638 | locus YER110C, stronger effect = lower value 0.0729 | locus YER111C, strain swi4, stronger effect = lower value 0.0725 | locus YER155C, strain BEM2 (second series), stronger effect = lower value 0.0878 | locus YER155C, strain BEM2, stronger effect = lower value 0.0604 | locus YER167W, strain BCK2, stronger effect = lower value 0.0476 | locus YFR010W, strain ubp6, stronger effect = lower value 0.0712 | locus YGL078C, strain dbp3, stronger effect = lower value 0.108 | locus YGL086W, strain mad1, stronger effect = lower value 0.0548 | locus YGL167C, strain pmr1, stronger effect = lower value 0.0813 | locus YGL173C, strain kem1, stronger effect = lower value 0.0685 | locus YGL227W, strain vid30, stronger effect = lower value 0.0622 | locus YGL240W, strain doc1, stronger effect = lower value 0.0737 | locus YGL248W, strain PDE1, stronger effect = lower value 0.0447 | locus YGL253W, strain hxk2, stronger effect = lower value 0.0537 | locus YGR135W, strain pre9, stronger effect = lower value 0.0633 | locus YGR252W, strain gcn5, stronger effect = lower value 0.179 | locus YHR013C, strain ard1, stronger effect = lower value 0.108 | locus YHR027C, strain rpn1, stronger effect = lower value 0.0624 | locus YHR030C, strain SLT2, stronger effect = lower value 0.0509 and 0.0952 | locus YHR079C, strain IRE1 (second series), stronger effect = lower value 0.0571 | locus YHR079C, strain IRE1, stronger effect = lower value 0.137 | locus YHR094C, strain hxt1, stronger effect = lower value 0.0585 | locus YHR129C, strain ARP1, stronger effect = lower value 0.0547 | locus YHR142W, strain chs7, stronger effect = lower value 0.0728 | locus YHR200W, strain rpn10, stronger effect = lower value 0.0603 | locus YIL066C, strain RNR3, stronger effect = lower value 0.0457 | locus YIL073C, strain SPO22, stronger effect = lower value 0.0959 | locus YIL125W, strain kgd1, stronger effect = lower value 0.0781 | locus YIR030C, strain dcg1, stronger effect = lower value 0.0579 | locus YJL092W, strain hpr5, stronger effect = lower value 0.0606 | locus YJL095W, strain BCK1 (second series), stronger effect = lower value 0.0579 | locus YJL095W, strain BCK1, stronger effect = lower value 0.0575 and 0.0959 | locus YJL115W, strain asf1, stronger effect = lower value 0.0753 | locus YJL129C, strain trk1, stronger effect = lower value 0.0909 | locus YJL134W, strain LCB3, stronger effect = lower value 0.0469 | locus YJL154C, strain vps35, stronger effect = lower value 0.0611 | locus YJL164C, strain tpk1, stronger effect = lower value 0.0591 | locus YJL166W, strain qcr8, stronger effect = lower value 0.0615 | locus YJL168C, strain set2, stronger effect = lower value 0.0584 | locus YJL187C, strain SWE1 (second series), stronger effect = lower value 0.0437 | locus YJR043C, strain POL32, stronger effect = lower value 0.0543 | locus YJR066W, strain TOR1, stronger effect = lower value 0.0109 | locus YKL009W, strain mrt4, stronger effect = lower value 0.13 | locus YKL068W, stronger effect = lower value 0.0876 | locus YKL085W, strain MDH1 (second series), stronger effect = lower value 0.0638 | locus YKL085W, strain MDH1, stronger effect = lower value 0.0638 | locus YKL160W, strain elf1, stronger effect = lower value 0.0626 | locus YKL190W, strain CNB1, stronger effect = lower value 0.0457 | locus YKR001C, strain vps1, stronger effect = lower value 0.064 | locus YKR026C, strain gcn3, stronger effect = lower value 0.063 | locus YKR091W, strain srl3, stronger effect = lower value 0.058 | locus YLL001W, strain dnm1, stronger effect = lower value 0.0618 | locus YLL026W, stronger effect = lower value 0.0568 | locus YLL041C, strain sdh2, stronger effect = lower value 0.0572 | locus YLR027C, strain aat2, stronger effect = lower value 0.0557 | locus YLR039C, strain RIC1, stronger effect = lower value 0.101 | locus YLR058C, strain SHM2, stronger effect = lower value 0.0462 | locus YLR102C, strain apc9, stronger effect = lower value 0.0599 | locus YLR113W, strain HOG1, stronger effect = lower value 0.119 | locus YLR221C, strain rsa3, stronger effect = lower value 0.064 | locus YLR258W, strain gsy2, stronger effect = lower value 0.0646 | locus YLR262C, strain YPT6 (second series), stronger effect = lower value 0.0785 | locus YLR262C, strain YPT6, stronger effect = lower value 0.114 | locus YLR268W, strain sec22, stronger effect = lower value 0.0689 | locus YLR320W, strain mms22, stronger effect = lower value 0.0782 | locus YLR330W, strain CHS5, stronger effect = lower value 0.0515 | locus YLR342W, strain FKS1 (second series), stronger effect = lower value 0.0549 | locus YLR342W, strain FKS1, stronger effect = lower value 0.0674 | locus YLR357W, strain rsc2, stronger effect = lower value 0.132 | locus YLR370C, strain arc18, stronger effect = lower value 0.0635 | locus YLR371W, strain rom2, stronger effect = lower value 0.0617 | locus YLR384C, strain iki3, stronger effect = lower value 0.0627 | locus YLR418C, strain cdc73, stronger effect = lower value 0.102 | locus YML016C, strain PPZ1, stronger effect = lower value 0.0443 | locus YML032C, strain rad52, stronger effect = lower value 0.0719 | locus YML120C, strain ndi1, stronger effect = lower value 0.0723 | locus YML124C, strain tub3, stronger effect = lower value 0.0588 | locus YMR058W, strain fet3, stronger effect = lower value 0.06 | locus YMR078C, strain ctf18, stronger effect = lower value 0.0715 | locus YMR125W, strain sto1, stronger effect = lower value 0.0705 | locus YMR129W, stronger effect = lower value 0.0593 | locus YMR205C, strain PFK2, stronger effect = lower value 0.0865 | locus YMR223W, strain ubp8, stronger effect = lower value 0.064 | locus YMR231W, strain pep5, stronger effect = lower value 0.0739 | locus YMR307W, strain GAS1, stronger effect = lower value 0.095 | locus YNL067W, strain RPL9B, stronger effect = lower value 0.0449 | locus YNL071W, strain lat1, stronger effect = lower value 0.0618 | locus YNL183C, strain NPR1, stronger effect = lower value -0.000219 | locus YNL209W, strain ssb2, stronger effect = lower value 0.0615 | locus YNL233W, strain BNI4, stronger effect = lower value 0.0507 | locus YNL248C, strain rpa49, stronger effect = lower value 0.0739 | locus YNL250W, strain rad50, stronger effect = lower value 0.232 | locus YNL271C, strain bni1, stronger effect = lower value 0.0767 | locus YNL298W, strain CLA4, stronger effect = lower value 0.0832 | locus YNL307C, strain MCK1, stronger effect = lower value 0.0665 | locus YNL322C, strain KRE1 (second series), stronger effect = lower value 0.0815 | locus YNR049C, strain mso1, stronger effect = lower value 0.0574 | locus YNR052C, strain pop2, stronger effect = lower value 0.0618 | locus YOL147C, strain pex11, stronger effect = lower value 0.0569 | locus YOR001W, strain rrp6, stronger effect = lower value 0.0782 | locus YOR061W, strain CKA2, stronger effect = lower value 0.0448 | locus YOR069W, strain VPS5, stronger effect = lower value 0.0463 | locus YOR070C, strain gyp1, stronger effect = lower value 0.0582 | locus YOR080W, strain dia2, stronger effect = lower value 0.0666 | locus YOR083W, strain WHI5, stronger effect = lower value 0.065 | locus YOR106W, strain vam3, stronger effect = lower value 0.0665 | locus YOR136W, strain idh2, stronger effect = lower value 0.0719 | locus YOR144C, strain elg1, stronger effect = lower value 0.0552 | locus YOR184W, strain ser1, stronger effect = lower value 0.075 | locus YOR231W, strain MKK1, stronger effect = lower value 0.112 | locus YOR265W, strain rbl2, stronger effect = lower value 0.065 | locus YOR270C, strain vph1, stronger effect = lower value 0.0914 | locus YOR290C, strain snf2, stronger effect = lower value 0.0645 | locus YOR316C, strain cot1, stronger effect = lower value 0.0584 | locus YPL051W, strain arl3, stronger effect = lower value 0.0639 | locus YPL078C, strain atp4, stronger effect = lower value 0.0652 | locus YPL106C, strain sse1, stronger effect = lower value 0.1 | locus YPL240C, strain hsp82, stronger effect = lower value 0.0579 | locus YPL256C, strain CLN2, stronger effect = lower value 0.116 | locus YPR119W, strain clb2, stronger effect = lower value 0.0624 | locus YPR141C, strain kar3, stronger effect = lower value 0.0848 | locus YPR163C, strain tif3, stronger effect = lower value 0.0697 | locus YPR167C, strain met16, stronger effect = lower value 0.0631 | strain wtn01, stronger effect = lower value 0.0656

Source: PubChem BioAssay AID1159580 (chemical genetic matrix, 2015)
